Laboratory results taken from PubChem BioAssay (NCI).
About 83,000 compounds went through this panel and 20% of them were active in at least one assay; those are over-represented in the sample as a whole.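 96-well plates, one dose, 48 hours. Percent growth reported; active if below 10.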 Active and inactive are the calls of the source.

These compounds were tested on OVCAR-3 ovarian (assay: NCI-60 one-dose screen, 48 h (100 = growth as untreated, 0 = no growth, -100 = all killed)). Conditions: 10 µM unless noted.
Method: Growth inhibition of the OVCAR-3 human tumor cell line is measured as a screen for anti-cancer activity. Cells are grown in 96 well plates and exposed to the test compound for 48 hours. Compounds are tested at a single concentration, which is 10^-5 M for most compounds. The reported endpoint is percent growth (GI% or GIPRCNT), where numbers from 0 - 100% represent growth inhibition, and numbers from -100% - 0 represent cell death. For example, a value of 40 represents 60% growth inhibition. A value of 0 means no net growth occurred over the course of the experiment. A value of -40 indicates 40% of cells at the beginning of the experiment died by the end of the experiment. A value of -100 means all cells are dead at the end of the experiment.
NCI-60 Human Tumor Cell Lines Screen was performed using the standard one-dose NCI protocol, which is described in more detail at https://dtp.cancer.gov/discovery_development/nci-60/default.htm.
Compounds with GIPRCNT values below 10 were considered active. Activity score was based on GIPRCNT using the following formula: […]
Score is 0 for GIPRCNT values of 100 or above, 50 for GIPRCNT values of 0, and 100 for GIPRCNT values of -100.

| Structure (SMILES) | growth |
| --- | --- |
| CCCCc1nc(Cl)c(C2CC(c3ccc(S(N)(=O)=O)cc3)=NN2c2cc(Cl)cc(Cl)c2)[nH]1 (stereo not given) | 45% (inactive) |
| CC[C@]1(O)C[C@H]2CN(CCc3c([nH]c4ccccc34)C(C(=O)OC)(c3cc4c(cc3OC)N(C)[C@H]3[C@@](O)(C(=O)OC)[C@H](OC(C)=O)[C@]5(CC)[C@@H]6C[C@@H]6CN6CC[C@]43[C@@H]65)C2)C1 (stereo not given in full) | 5.03% (active) |
| COC(=O)[C@H](Cc1cn(C)cn1)NC(=O)[C@H](CC(C)C)NC(=O)Nc1cc(C(F)(F)F)cc(C(F)(F)F)c1 | -98.8% [100 µM] (active) |
| CCN1C(=O)C(C)C=C(C)C=C1C (stereo not given) | 92.6% (inactive) |
| CN(C)c1nc(-c2cccs2)n2nc(-c3ccc(Cl)cc3)cc2n1 | 14.8% (inactive) |
| CCOC(=O)C(Cc1ccccc1)n1c(O)c(/C=N/c2ncc(Cc3ccc(Cl)cc3Cl)s2)sc1=S (stereo not given) | 17.9% (inactive) |
| Nc1c(C(=O)Nc2cccc(Cl)c2)sc2nc3c(cc12)C(=O)CCC3 | 10.3% (inactive) |
| COc1ccc(CNc2c3ccccc3nc3ccc(OC)cc23)cc1 | 40.4% (inactive) |
| Cc1ccc(C(=O)CC(=O)C(F)(F)C(F)(F)C(F)(F)F)s1 | 107% (inactive) |
| COc1ccc(C2NC(=O)c3cc4c(cc3N2)OCO4)cc1 (stereo not given) | -45.9% (active) |
| CCOC(=O)C#Cc1c(C(=O)OCC)nnn1[C@@H]1O[C@H](COC(C)=O)[C@@H](OC(C)=O)[C@H]1OC(C)=O | 62.1% (inactive) |
| O=C(O)CSc1ccc(NCc2oc(CO)cc(=O)c2O)cc1 | 110% (inactive) |
| Cc1cccc2nc3ccccc3c(Nc3ccc(NS(C)(=O)=O)cc3)c12 | 74.3% (inactive) |
| CCCCCCCCCCCCNC(=O)N[C@H](C(=O)N[C@H]1/C=C/CCNC(=O)/C=C/[C@H](C)NC1=O)C(C)C | -44.3% (active) |
| CS(=O)(=O)c1ccc(C(=O)Nc2ccc(Cl)c(-c3ccccn3)c2)c(Cl)c1 | -11.1% (active) |
| O=C(N/N=C\c1cc(Br)ccc1O)c1ccncc1 | 25.1% (inactive) |
| CCCCCCCCCCCCCCCC1=NCCN1 | 77% (inactive) |
| COc1cc(Nc2ncccc2/C=C/C(=O)c2cc(OC)c(OC)c(OC)c2)cc(OC)c1OC | 91.9% (inactive) |
| O=C1/C(=C/c2ccccc2)SC(=Nc2ccccc2)N1Nc1ccccc1 | -5.68% (active) |
| CC(C)CC(=O)C(CCc1ccccn1)C(C)C (stereo not given) | 118% (inactive) |

| Structure (SMILES) | growth |
| --- | --- |
| CCn1c(Cc2ccccc2Nc2c(Cl)cccc2Cl)nnc1SCC(=O)Nc1ccccc1C(F)(F)F | 99.9% (inactive) |
| O=C1/C=C/[C@@H](O)[C@@H]2C[C@@H](O)C[C@H]2/C=C/CCC[C@H]([C@@H](O)CO)O1 | 86.7% (inactive) |
| O=C(N/N=C/c1ccc([N+](=O)[O-])o1)c1ccc(O)cc1 | 23.4% (inactive) |
| COc1cc(CN(CCC(O)N2CCCC2=O)Cc2ccc3c(c2)OCO3)cc(OC)c1OC (stereo not given) | 105% (inactive) |
| COc1ccc(Nc2nc(N)nc3c(=O)[nH]ccc23)cc1 | 113% (inactive) |
| O=C1Nc2ccccc2/C1=C\c1nc(C2CCN(S(=O)(=O)c3ccc(F)cc3)CC2)n2ccccc12 | 58.6% (inactive) |
| COc1cc(CN2CCC(N3CCCC3=O)c3ccccc32)cc(OC)c1OC (stereo not given) | 100% (inactive) |
| O=C(/C=C/c1ccccc1Br)c1cccc(OCCCCOc2cccc(C(=O)/C=C/c3ccccc3Br)c2)c1 | 108% (inactive) |
| COc1cc(/C=C/c2cc(/C=C/c3ccc(O)c(OC)c3)n(C(=O)c3ccccc3Br)n2)ccc1O | 12.6% (inactive) |
| Cn1cnc([N+](=O)[O-])c1S(=O)(=O)Oc1cccc2ccccc12 | -73% (active) |
| CC1=C(/C=C/C(C)=C/C=C(C(=O)O)\C(C)=C\C(=O)O)C(C)(C)CCC1 | 110% (inactive) |
| CCN(CC)CC(=O)Nc1c(C)ccc(N)c1C | 109% (inactive) |
| CC1(C)OC2OC3C(CN)OC(c4ccccc4)OC3C2O1 (stereo not given) | 105% (inactive) |
| COc1ccc([C@H]2c3[nH]c4ccccc4c3C[C@H]3C(=O)N(CCCCCCC(=O)NO)CC(=O)N23)cc1 | 33.9% (inactive) |
| COc1ccc(C2=NNC(c3ccc(Oc4nc5c(c(=O)n(C)c(=O)n5C)n4C)c(OC)c3)C2)cc1 (stereo not given) | 108% (inactive) |
| COCc1nc(NS(=O)(=O)c2ccc(N)cc2)nc(C)c1Br | 112% (inactive) |
| Cc1c(C(=O)CCl)c(=O)n(-c2ccccc2)n1C | 18.4% (inactive) |
| COc1ccc(-c2cc(C(=O)Nc3ccc(Br)cc3)nc3[nH]c(=O)sc23)cc1 | 36.9% (inactive) |
| CCN(CC)c1ccc(/C=N/N=C(N)N)cc1 | 4.63% (active) |
| O=C(CCl)Nc1cc(O)c2c(c1)C(=O)c1cccc(O)c1C2=O | -100% (active) |
